From PubChem
This is a sample that favours compounds with a hit; in the whole collection about 3.8% have one here.
TGFb inhibitor: inhibitors of TGF-b signaling; HepG2 CAGA-GFP TGF-b/SMAD3 reporter, GFP fluorescence, 18 h; TGF-beta stimulated, 500 pg/mL final; Potency, µM (doses to about 46.1 µM), inactives show at the top dose activity, negative = inhibition, hits mostly inhibitors; actives 1.2% (n = 410,000); note: % is set by controls: 0 for no effect and ±100 for the full control effect; nearly all actives have a fitted effect of over 65% in size
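HEPG2 CAGA-GFP reporter cells (1000/well, DMEM with 1% FBS) received compounds, then recombinant TGF-beta at 500 pg/mL final for 18 hours at 37 degrees C. Per-cell GFP summed per well was normalised to unstimulated and stimulated DMSO controls before curve fitting.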
HT1080NT lethal: kills 2HG-producing HT-1080-NT fibrosarcoma cells; actives 1.6% (n = 360,000); Potency, µM (doses to about 46.1 µM), without a hit: top-dose activity, negative = less viability, most hits filed as cytotoxic; HT-1080-NT fibrosarcoma viability, CellTiter-Glo ATP luminescence, 48 h; AID 686970;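 note: NT is the 2HG producing partner of a matched IDH1 knockdown line; 0% = DMSO-treated cells and -100% = media-only wells without cells; nearly all actives have a fitted effect of over 55% in size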
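Toxicity toward the 2HG-producing NT line was scored as %Activity, normalised to DMSO and no-cell wells, from CellTiter-Glo luminescence after 48 hours' treatment.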
HepG2 viability: HepG2 cytotoxicity, counter-screen for TGF-b inhibitors. HepG2 CAGA-GFP viability, ATP luminescence, 18 h. actives 0.76% (n = 410,000). Potency, µM (highest dose often 46.1 µM), inactives show at the top dose activity change, negative = cytotoxicity, most hits filed as cytotoxic. AID 588856
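HepG2 CAGA-GFP cells (1000/well, DMEM with 1% FBS) received compound, then TGF-beta at 500 pg/mL final, and were incubated 18 hours at 37 degrees C. Viability was read by CellTiter-Glo luminescence. Media-only wells were set as complete cell-killing and DMSO as no toxicity.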
ATXN2 expr inh: ATXN2 expression inhibition | HEK-293 ATXN2-luciferase reporter, luminescence, 24 h | Potency, µM (highest dose often 57 µM), inactives show at the highest dose activity change, negative = inhibition, most hits filed as inhibitors | actives 0.72% (n = 360,000); note: % is set by controls: 0 for no effect and ±100 for the full control effect; nearly all actives have a fitted effect of over 55% in size
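qHTS (up to 57 uM final) was run with 24 h compound exposure of reporter cells at 37 °C. Each well was multiplexed: SteadyGlo luminescence measured ATXN2-luciferase expression after a fluorogenic Gly-Phe-AFC viability readout (25 uM final).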
HT1080 IDH1KD tx: kills HT-1080 cells with IDH1 knockdown; HT-1080 IDH1 knockdown viability, ATP luminescence, 48 h; Potency, µM (titrated, usually from 46.1 µM), for the others: at the highest dose activity, negative = toxicity, hits mostly cytotoxic; actives 2% (n = 360,000); AID 686971;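 note: 0% = DMSO wells and -100% = cell-free medium wells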
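% activity derives from luminescence (CellTiter-Glo), normalised to DMSO and no-cell wells. HT-1080-IDH1KD cells, 750/well, had 48 h compound exposure at 37 °C.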
ATXN viability: cell viability loss in ATXN counter-screen; S2 cells (HEK-293 line with an ATXN2-luciferase reporter) viability, CellTiter-Fluor protease fluorescence, 24 h; Potency, µM (doses to about 56.7 µM), most hits filed as cytotoxic; actives 0.49% (n = 400,000); AID 651635; note: nearly all actives have a fitted effect of over 40% in size
Active calls of the source: *; i = inactive; ? = inconclusive; nt = no result given; ! = a repeat was not active. Calls come from the whole dose curve; as a rule, active = well fitted curve in the direction sought with a large enough effect; inconclusive = small, poorly fitted or top-dose-only effect, or another doubt; inactive = no such curve, though single readings can be large; an effect the other way counts as inactive or inconclusive. Potency is the fitted concentration of half-maximal effect.

SMILES	TGFb inhibitor	HT1080NT lethal	HepG2 viability	ATXN2 expr inh	HT1080 IDH1KD tx	ATXN viability
COc1cc2[nH]c3c(=O)n4c(nc3c2cc1OC)SCCC4	?	7.31µM*	-30.9%	-17.4%	7.31µM*	i
C/C(=C\c1ccccc1)C(=O)NCCN1CCOCC1	?	2.1%	0.9%	nt	3.3%	?
COc1cc(CN2CCC3(CCC(CNC(=O)c4ccco4)O3)CC2)cc(OC)c1 (stereo unspecified)	nt	nt	nt	nt	nt	i
NC(=S)Nc1nc2ccccc2s1	?	-1.3%	8.4%	nt	14.6µM*	i
O=C(CCc1ccc(O)cc1)c1c(O)cc(O)cc1O[C@@H]1O[C@H](CO)[C@H](O)[C@H](O)[C@H]1O	nt	nt	nt	-3.4%	nt	nt
COc1ccc(C#Cc2cccc(-c3nc(C(=O)NCc4ccc(Oc5ccccc5)cc4)cc4c3[C@@H](CCO)N(S(=O)C(C)(C)C)C4)c2)cc1OC (stereo partly specified)	?	20.6µM*	15.8µM*	?	?	31.6µM*
CCC1C(=O)NCCN1Cc1ccc2c(c1)CN(Cc1ccc3c(c1)OCCO3)CCO2 (stereo unspecified)	nt	nt	nt	nt	nt	i
COc1cccc2c1[C@@H]1CN(CCCCn3c(=O)[nH]c4c(sc5ncc(-c6ccccc6)nc54)c3=O)C[C@@H]1CO2	12.6µM*	?	-91.3%	?	?	?
O=C(Nc1ccccc1F)c1ccc([N+](=O)[O-])s1	?	?	-67.6%	-25.4%	?	i
CCC1(C2CCN(Cc3ccccn3)CC2)NC(=O)N(CC2COc3ccccc3O2)C1=O (stereo unspecified)	nt	nt	nt	nt	nt	i
Cc1cc(C)cc(N2C(=O)CC(Sc3nnnn3-c3ccccc3)C2=O)c1 (stereo unspecified)	-9.6%	7.08µM*	-95.1%	?	2.51µM*	?
c1ccc(-c2nc(N3CCCCC3)nc3ccccc23)cc1	?	-8.1%	-32.1%	2.6%	-12.5%	nt
CSc1ccc(/C=C/C(=O)c2ccc(NC(=O)C(C)C)cc2)cc1	-12.7%	?	14.1µM*	-13.2%	?	i
COC(=O)COc1ccc(S(=O)(=O)Nc2ccc(C(N)=O)cc2)cc1C	15.8µM*	-0.2%	-94.0%	-2.1%	19.6%	i
CC(C)(C)c1ccc2c(c1)OC(C(=O)N/N=C/c1ccc([N+](=O)[O-])o1)CO2 (stereo unspecified)	-10.3%	-25.2%	-33.6%	-19.8%	?	i
COc1ccc(N(C(=O)Cc2cccs2)C(C(=O)NC2CCCC2)c2ccncc2)cc1 (stereo unspecified)	2.4%	5.0%	5.8%	20.8%	-0.7%	i
O=c1cc(-c2ccccc2)[nH]n1-c1ccc([N+](=O)[O-])cc1	?	?	-72.2%	?	12.6µM*	nt
CN1C(=S)N(c2cccnc2)C(=O)/C1=C\c1ccc(C(C)(C)C)cc1	22.4µM*	?	-57.6%	5.1%	?	?
C=CCOc1ccccc1CN(C(=O)CCl)c1ccc2c(c1)OCO2	?	3.66µM*	-70.8%	?	2.59µM*	nt
CCOc1ccc(N(CC)S(=O)(=O)c2cc(Br)cc3c2N(C(C)=O)C(C)C3)cc1 (stereo unspecified)	10µM*	nt	-55.2%	-9.0%	nt	i
CC1CN(CC(=O)N2CCN(Cc3nccn3C)CC2)Cc2cc(Cl)ccc2O1 (stereo unspecified)	nt	nt	nt	nt	nt	i
COc1ccccc1Nc1c2ccccc2nc2ccccc12	?	16.4µM*	-27.9%	-14.8%	?	nt
COc1ccccc1Cc1c(-c2ccco2)nc2ccc(Cl)cn12	15.8µM*	?	-95.7%	-8.3%	?	?
Cc1cc(C)cc(Nc2cc(C(=O)NCCCN(Cc3ccccc3)C(C)C)c3ccccc3n2)c1	-29.5%	nt	0.7%	14.1µM*	nt	12.6µM*
Cc1cccc(NC(=O)COc2ccccc2C(=O)Nc2ccccc2)c1	nt	-15.4%	nt	nt	-18.8%	nt
SMILES	TGFb inhibitor	HT1080NT lethal	HepG2 viability	ATXN2 expr inh	HT1080 IDH1KD tx	ATXN viability
CCOC(=O)C1=C(N)Oc2cc(O)ccc2C1c1ccc(F)cc1F (stereo unspecified)	?	-9.2%	-52.9%	22.9%	-4.5%	nt
CN(C)CCCNc1nc2cc(-c3cnn(Cc4ccccc4)c3)sc2c(=O)n1C	20.6%	9.2µM*	-17.3%	0.0%	23.1µM*	i
O=C1NC(c2ccccc2)(c2ccccc2)C(=O)N1COP(=O)(O)O	nt	nt	nt	7.6%	nt	i
OC(c1ccc2c(c1)CN(Cc1cccn1-c1cccnc1)CCO2)C1CCCCC1 (stereo unspecified)	nt	nt	nt	nt	nt	i
CCN(CC)CCN(C(=O)c1ccco1)c1nc2ccc(Cl)cc2s1	?	nt	-58.7%	-17.7%	nt	i
CCOc1ccc(-c2nnc(SCC(=O)Nc3ccc4c(c3)c3ccccc3n4CC)n2N)cc1	?	?	-77.4%	31.6µM*	?	nt
COc1ccc2c(c1)-c1nc(-n3ncc(C(=O)NC[C@@H]4CCCN5CCCC[C@H]45)c3C)ncc1CC2	nt	nt	nt	nt	nt	25.1µM*
C/C(=N\NC(=S)NCCc1ccccc1)c1ccc(C#N)cc1	7.4%	6.31µM*	-9.8%	1.0%	7.08µM*	i
CC(=O)Nc1ccc(N2C(C(C)=O)=NN(c3ccccc3)C2c2cccs2)cc1 (stereo unspecified)	1.6%	-5.7%	-13.4%	2.5%	?	i
Cc1c([N+](=O)[O-])cnc(Sc2ccccc2)c1[N+](=O)[O-]	12.6µM*	?	20µM*	nt	?	14.1µM*
Cc1ccc(/C=C/C(=O)c2ccc([N+](=O)[O-])o2)cc1	7.94µM*	11.6µM*	-19.4%	?	3.66µM*	8.91µM*
COc1ccc(C(=O)CSc2cc(C)nc3nc(C)nn23)cc1OC	-26.7%	15.8µM*	-33.1%	29.6%	11.2µM*	i
COC(=O)c1ccc(NC(=O)CN(Cc2ccccc2)S(=O)(=O)c2ccc(Cl)cc2)cc1	17.8µM*	nt	-21.5%	?	nt	?
CCc1cccc(NC(=O)c2nc(-c3ccncc3)no2)c1	-1.6%	nt	-10.3%	nt	nt	nt
CC(C)CC(NC(=O)c1ccc(Cl)cc1)C(=O)OCC(=O)c1ccc2c(c1)NC(=O)CO2 (stereo unspecified)	11.2µM*	10.3µM*	3.16µM*	25.1µM*	8.2µM*	22.4µM*
COc1ccc(CNC(=O)C2CCN(S(=O)(=O)N3CCC4(CC3)OCCO4)CC2)c(OC)c1	-5.7%	?	7.7%	-46.7%	16.4µM*	i
Cc1ccc(/C=C2/Sc3ccc(C(=O)NCCN4CCOCC4)cc3NC2=O)cc1	25.6%	0.7%	39.1%	nt	-1.8%	i
CN(C)CCCN(C(=O)c1ccco1)c1nc2ccc(Cl)cc2s1	?	?	-32.0%	?	18.4µM*	nt
COc1ccc(Cn2c(/C=C/c3ccccc3)nc3ccccc32)cc1	?	11.2µM*	-60.4%	98.5%	?	i
CN(C)CCNc1ccc(-c2nn(C)c(=O)c3ccccc23)cc1[N+](=O)[O-]	-8.1%	-1.7%	-10.5%	-6.1%	15.5%	?
